Results: PubChem BioAssay AID1794844 (National Center for Advancing Translational Sciences (NCATS), 2023)
The whole screen tested about 2,800 compounds, of which fewer than 10 were called active. Another 7% or so got no clear call; they are omitted. Calls come from the whole dose curve; as a rule, active = well fitted inhibition curve with a large enough effect; inconclusive = small, poorly fitted or top-dose-only effect; inactive = no such curve, though single readings can be large or run the other way. Not all results are given here. Entries that show only a call come without a potency.

Target: Metallo-beta-lactamase type 2 (Klebsiella pneumoniae) (UniProt C7C422)
Test: qHTS to identify inhibitors of the New Delhi Metallo-beta-lactamase (NDM): Nitrocefin screen against the machine-based learning selections.
Conditions: NDM-1 enzyme, nitrocefin hydrolysis, absorbance 485 nm; series mostly up to 38.4 µM
Excerpt: Assay Submitter (PI): James Inglese Ph.D., Patricia Dranchak Ph.D., Mahesh Aitha Ph.D. Assay Development and Screening Technology Laboratory (ADST) National Center for Advancing Translational Sciences (NCATS), Rockville, MD National Institute of Health (NIH), Bethesda, Maryland The metallo-beta-lactamases (MBL) are a main antibiotic resistance mechanism evolved by bacteria. There is an urgent clinical need for MBL inhibitors to mitigate this growing threat. To support a machine-based learning study, qHTS has been used to experimentally test inhibitors identified by prediction tools.
PROTOCOL TABLE (as described by Inglese et al., 2007) SEQUENCE No. (e.g., 1, 2, 3, etc.); […] (e.g., enzyme, Incubation, Reagent, etc.); VALUE; DESCRIPTION Primary Screen 1; NDM-1; 4 uL of 3 nM enzyme [2 nM final] in 50 mM HEPES (pH 7.0), 1 uM […], 0.01% Tween20; Use BioRaptr to dispense into two sets of Aurora black, clear bottom high base 1536-well plates 2; Compounds; 23 nL; Use Pin Tool (Wako) to transfer DMSO control and library compounds in DMSO 3; Incubate; >30 min 4a; Reagent; 2 uL of 50 uM nitrocefin [16.7 uM final] to one set of assay plates 4b; Reagent; 2 uL of 150 uM meropenem [50 uM final] to second set of assay plates 5a; Incubate; 15 min 5b; Incubate; 30 min 6a; Detector; Absorbance at 485 nm (bandwidth = 5 nm, 25 flashes/well) on Tecan Infinity 6b; Detector; Absorbance at 300 nm (bandwidth = 5 nm, 25 flashes/well) on Tecan Infinity NOTES (numbers refer to sequence above) 1; Column 1 of each plate received assay buffer without enzyme and columns 2-48 received enzyme for a final assay concentration of 2 nM. 2; Control plate contained DMSO in columns 1, 2, 3, and 4. 3; Compound interaction with enzyme. 4; Nitrocefin and meropenem substrates were prepared in the same assay buffer as step 1 for a final assay concentration of 16.7 uM and 50 uM, respectively, and added to all wells across respective sets of assay plates. 5; Default reader settings were applied for absorbance read at 485 nm (nitrocefin) or 300 nm (meropenem), bandwidth = 5 nm, 25 flashes/well. References: Inglese J, Shamu CE, Guy RK. 2007. Reporting data from high-throughput screening of small-molecule libraries. Nat Chem Biol. doi:10.1038/nchembio0807-438 Yasgar A, Shinn P, Jadhav A, Auld D, Michael S, Zheng W, Austin CP, Inglese J, Simeonov A. 2008. Compound Management for Quantitative High-Throughput Screening. J Lab Autom 13:79 - 89. doi:10.1016/j.jala.2007.12.004
Potency is the fitted concentration of half-maximal effect.

Metallo-beta-lactamase type 2 (Klebsiella pneumoniae), sequence (C7C422 whole entry, looked up): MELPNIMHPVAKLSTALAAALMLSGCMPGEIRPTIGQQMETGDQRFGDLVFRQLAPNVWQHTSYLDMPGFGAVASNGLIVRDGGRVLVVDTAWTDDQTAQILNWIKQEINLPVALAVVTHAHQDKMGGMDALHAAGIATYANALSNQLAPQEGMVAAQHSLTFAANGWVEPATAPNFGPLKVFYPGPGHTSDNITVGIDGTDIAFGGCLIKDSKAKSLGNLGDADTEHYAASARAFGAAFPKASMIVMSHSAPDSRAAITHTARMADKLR

SMILES | Potency
Cn1cc(C(NC(=O)c2ccc3c(c2)ncn3CCO)C2CC(O)C2)cn1 (stereo not drawn) | inactive
O=C(N[C@H]1[C@H](O)[C@H](O)C[C@@H]1c1cccnc1)c1ccccn1 | inactive
COc1cccc(NC(=O)N[C@H](C)c2onc(-c3ccc(F)cc3)c2C(=O)O)c1 | inactive
CCCN1CC2(CCN(C(=O)c3ccc(C)nc3)CC2)CC1C(=O)O (stereo not drawn) | inactive
COc1cccc(NC(=O)O[C@@H]2CC[C@]3(C)C(CC[C@@H](O)[C@H]3CC(=O)N3CCCC3)[C@]2(C)CO)c1 (stereo partly drawn) | inactive
Cc1cc(Cn2cc3c4c(cccc42)[C@H](CC(C)C)N[C@H](C(=O)N2CCN(C)CC2)C3)no1 | inactive
COc1nc2c(cc1CNC(=O)C1CCOC1)C(=O)N(CCc1ccccn1)C2 (stereo not drawn) | inactive
O=C(Cc1ccccc1C(F)(F)F)N1CCC2(CC1)[C@H](O)C[C@@H]2O | inactive
O=C(c1ccoc1)N1CCCn2cc(-c3ccccc3)nc21 | inactive
O=C(Nc1cccc(C(F)(F)F)c1)N[C@H]1CO[C@H]2[C@@H]1OC[C@@H]2Nc1nccc(-c2ccc(-c3ccccc3)cc2)n1 | inactive
Cc1oc(C(O)c2cccc(O)c2)nc1C(=O)Nc1ccc2[nH]c(=O)oc2c1 (stereo not drawn) | inactive
c1csc(CN2Cc3[nH]cnc3C[C@H]2c2nc(-c3ccc4c(c3)OCO4)no2)c1 | inactive
OC(c1ccccc1)c1nc(Nc2ccc(C(F)(F)F)cc2)n[nH]1 (stereo not drawn) | inactive
CN(C)Cc1cn(C[C@H]2C[C@@H](NC(=O)c3nc4ccccc4s3)[C@H](O)[C@@H]2O)nn1 | inactive
Cc1nn2cc(CCNCC3(O)CNCCOC3)nc2s1 (stereo not drawn) | inactive
Cc1cncc(C(=O)N2CC[C@@H](c3ccc4ccccc4c3)[C@H](O)C2)c1 | inactive
Cc1cnc(C(=O)N2CCC(N3C(=O)C4(CCCC4)C3c3ccccc3)CC2)cn1 (stereo not drawn) | inactive
CN1CC2(CCN(C(=O)c3ccccc3-c3nn[nH]n3)CC2)CC1C(=O)O (stereo not drawn) | 6.69 µM (active)
Fc1ccc2nc([C@H]3CCN(C4CCC4)C3)[nH]c2c1 | inactive
COc1ccc(-c2nnc3n2CCN(C(=O)C(C)(C)C)C3)cc1 | inactive
COCCNC(=O)C[C@@H]1O[C@H](CNC(=O)c2cccc(F)c2)[C@@H](O)[C@H]1O | inactive
COc1ccc(C(=O)N2CC[C@@H](CC(=O)O)[C@@H](CCN3CCN(c4ccccn4)CC3)C2)cc1 | inactive
O=c1[nH]nc(CNCC2(O)CCCNC2)c2ccccc12 (stereo not drawn) | inactive
Cc1ccc(CN2CC[C@@H]3[C@H]2C(=O)NC[C@H](CCC(=O)N2CC[C@@H](O)C2)N3C)cc1 | inactive

SMILES | Potency
COC(=O)c1ccccc1NC(=O)Cn1cccc1-c1nc(-c2ccccc2)no1 | inactive
COC(=O)[C@H](NC(=O)[C@@H]1C[C@@H](NC(=O)c2ccncc2)CCN1S(=O)(=O)c1ccc(OC)cc1)C(C)C | inactive
COCc1cc(C[C@@H]2CC[C@H](O)[C@@H](CNS(=O)(=O)c3ccccc3)O2)no1 | inactive
O=C(CCCc1ccccc1)N[C@@H]1CN(c2ccncn2)C[C@H]1CO | inactive
CN1C(=O)C(c2ccccc2)CC12CCN(C(=O)c1cccc(F)c1)CC2 (stereo not drawn) | inactive
Cc1noc(C)c1S(=O)(=O)N1CCCN(Cc2ccncc2)C(c2ccccc2)CC(=O)NCC1 (stereo not drawn) | inactive
O=S(=O)(c1ccc(F)cc1)N1CCCC(Cc2noc(-c3cnccn3)n2)C1 (stereo not drawn) | inactive
N[C@@H](Cc1cnc[nH]1)C(=O)NCc1cccnc1Oc1ccc(F)cc1F | inactive
Cc1c(CN2C[C@@H](COc3ccccc3)[C@H](C(N)=O)C2)cnn1C | inactive
Cc1ccc(C(=O)N2CCN(c3nnc4cccc(C)n34)CC2)cc1F | inactive
CNC(=O)C1(N2CCC[C@H]2C(=O)N2CCCC2)COC1 | inactive
C[C@@H](c1ccccc1)N1C(=O)[C@@H]2CN(C(=O)c3ccc(N(C)C)cc3)CCN2C1=O | inactive
O=C(c1ccccc1Cl)N1CCCC(c2nn(-c3ccccc3)c(=O)[nH]2)C1 (stereo not drawn) | inactive
Cn1c(CO[C@H]2CN(C(=O)c3cccnc3)C[C@H]2F)nc2ccccc21 | inactive
COc1ccc(-c2cnc3[nH]cc(CC(=O)Nc4ccncc4)c3c2)cc1 | inactive
COCCNC(=O)c1ccc2c(c1)N(C)C(CC(=O)Nc1ccc(N)nc1)CO2 (stereo not drawn) | inactive
O=C(Nc1ccccc1)O[C@@H]1CO[C@H]2[C@@H]1OC[C@@H]2NS(=O)(=O)c1cccc2cccnc12 | inactive
CCO[C@H]1C[C@@H](O)C12CCN(C(=O)c1cc(S(N)(=O)=O)ccc1F)CC2 | inactive
CC(C)=CC(=O)N1CC[C@H](NC(=O)Nc2ccc(F)cc2F)[C@H]1C(=O)N[C@@H](Cc1cccs1)C(N)=O | inactive
Cc1noc(C)c1S(=O)(=O)N1C[C@@H](C(N)=O)[C@H](C2CCN(C)CC2)C1 | inactive
O=C(Cc1c[nH]c2ncc(-c3cccc(Cl)c3)cc12)NCc1cccnc1 | inactive
N#Cc1cccc(CN2CCOC[C@H]2c2ncc(-c3ccc(C(F)(F)F)cc3)[nH]2)c1 | inactive
Cc1nc(CCC(=O)N2CCC(Cc3ccc(C(=O)O)cc3)C2)n[nH]1 (stereo not drawn) | inactive
OCc1cccc(-c2ccc3ncc(Nc4cccc(F)c4)n3n2)c1 | inactive
